About 79,000 compounds went through this panel and 15% of them were active in at least one assay; those are over-represented in the sample as a whole. Unmarked numbers belong to inactive results. Cut-off read from the data, not from the text of the source: active = growth inhibition above about 70%; inactive = the rest.
Test: NCI Yeast Anticancer Drug Screen. Data for the mec2-1 strain (AID 157)
Details: S. cerevisiae mec2-1 strain, at 50.0 µM, hits give high values
Outline: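 mec2-1 yeast strain, carrying an alteration in DNA damage repair or cell cycle control, was exposed to compounds; growth inhibition was measured relative to vehicle-treated controls.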

SMILES	growth inhibition [%]
CC[C@@H]1C[C@H]2CC3c4[nH]c5ccc(O)cc5c4CCN(C2)C31	-24.4
Oc1c(Cl)cccc1Cl	-51.9
CCCCCC(N)CC(=O)O (centres undefined)	-21.1
CCOP(=S)(OCC)OP(=S)(OCC)OCC	-50.4
O=C1NC(=O)C2(CCOCC2)C(=O)N1	3.3
O=[P+](O)c1cccnc1	-8.05
O=C1NC(=O)C(CCO)(c2ccccc2)C(=O)N1	-13
CC(Br)CN(CC(C)Br)c1ccc(-c2ccccc2)cc1 (centres undefined)	30
C[N+](C)(Cc1ccc([N+](=O)[O-])cc1)c1ccc(N(CCCl)CCCl)cc1	-24.3
CCC1(CCO)C(=O)NC(=O)NC1=O	-48.9
O=C(Cc1ccc2c(c1)OCO2)c1cn(C(=O)Cc2ccc3c(c2)OCO3)c2ccccc12	5.9
c1ccc([As](c2ccccc2)c2ccccc2)cc1	-0.95
COc1cc2c(cc1OC)-c1c3c(cc4c1[C@H](C2)N(C)CC4)OCO3	-7.7
CS(=N)(=O)CCC(N)P(=O)(O)O (centres undefined)	-37.6
NCC(=O)c1ccc(O)c(O)c1	-7.05
CC([Se])=Nc1ccc(Br)cc1	0.8
CC(=O)C1CCC2C3CCC4CC(O)CCC4(C)C3CCC12C (centres undefined)	-59

Test: NCI Yeast Anticancer Drug Screen. Data for the sgs1 mgt1 strain (AID 161);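 note: 0% = growth of cultures given vehicle only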
Details: S. cerevisiae sgs1 mgt1 strain, at 50.0 µM, hits give high values
Outline: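 Yeast cells carrying a defined DNA-repair defect were exposed to test compounds. Growth inhibition was measured relative to vehicle-treated controls.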

SMILES	growth inhibition [%]
O=Cc1ccccc1.[C-]#[O+].[C-]#[O+].[C-]#[O+].[Cr]	1.8
CCCCOCCOC(=O)CCl	33
N#Cc1ccccn1	12.7
O=[As](O)(O)CC(Br)CBr (centres undefined)	5.95
C1CCC(N([P-]P([P-]N(C2CCCCC2)C2CCCCC2)N(C2CCCCC2)C2CCCCC2)C2CCCCC2)CC1.[C-]#[O+].[C-]#[O+].[C-]#[O+].[C-]#[O+].[C-]#[O+].[C-]#[O+].[Fe].[Fe] (centres undefined)	-23.2
CC1CN1C(=O)NCCCCCCNC(=O)N1CC1C (centres undefined)	-2.95
CN(C)[C@@H]1C(=O)C(C(N)=O)=C(O)[C@@]2(O)C(=O)C3=C(O)c4c(O)ccc(Cl)c4[C@@](C)(O)[C@H]3C[C@@H]12	13.2
C[Si](C)(C)[C@@]1([Se]c2ccccc2)CC[C@@H]1C(=O)c1ccccc1	-26.4
CCC1(CCSC#N)C(=O)NC(=O)NC1=O	11.2
CC1NC1(c1ccccc1)n1ccnc1 (centres undefined)	5.8
O=P(O)(O)c1ccccc1	8.85
O=NN(c1ccccc1)c1ccccc1	-8.6
c1ccc(N=PNc2ccccc2)cc1 (centres undefined)	-9.5
[C-]#[O+].[C-]#[O+].[C-]#[O+].[C-]#[O+].[Mo].c1ccc([As](CC[As](c2ccccc2)c2ccccc2)c2ccccc2)cc1	-5.8
O=C1NC(=O)C(Cc2ccc3c(c2)OCO3)C(=O)N1	4.95
ClC1CC2CC1C1CNCC21 (centres undefined)	-4.05

SMILES	growth inhibition [%]
CC(C)C(O)(C(=O)OCC1=CC[N+]2([O-])CCC(O)C12)C(C)O (centres undefined)	-9.7
C1CC[N+]2=C(C1)OCCC2	6.75
O=C(Nc1ccccc1)c1ccc([As](c2ccc(C(=O)Nc3ccccc3)cc2)c2ccc(C(=O)Nc3ccccc3)cc2)cc1	-4.85
CC1N=C(c2ccccc2)C2(c3ccccc3)C(C)N12 (centres undefined)	-7.7
COc1ccc2c(c1)c(CC(C)[N+](=O)[O-])c(C)n2Cc1ccccc1 (centres undefined)	5.65
C(=C\C1CC2CCCN2O1)/c1ccccc1 (centres undefined)	15.2
CCOP(=O)(OCC)/C(C#N)=C/c1cccn1C	-44
CC[C@@H]1C[C@H]2CC3c4[nH]c5ccc(O)cc5c4CCN(C2)C31	23.6
Oc1c(Cl)cccc1Cl	-63
CCCCCC(N)CC(=O)O (centres undefined)	4.25
CCOP(=S)(OCC)OP(=S)(OCC)OCC	-40.6
O=C1NC(=O)C2(CCOCC2)C(=O)N1	-19.1
O=[P+](O)c1cccnc1	14.2
O=C1NC(=O)C(CCO)(c2ccccc2)C(=O)N1	-4.4
CC(Br)CN(CC(C)Br)c1ccc(-c2ccccc2)cc1 (centres undefined)	12.6
C[N+](C)(Cc1ccc([N+](=O)[O-])cc1)c1ccc(N(CCCl)CCCl)cc1	-33
